Only some compounds are listed: those with a hit (about 4.1% of all), similar ones and a draw of the others.
NALP1 yeast inh: inhibitors of NALP1 inflammasome in yeast | S. cerevisiae NALP1/ASC/caspase-1 growth, X-gal OD620, 72 h | inhibition, % at 10 µM | 0.61% of 280,000 active | AID 2071; in the data active = inhibition mostly above about 24%, no sharp cut-off; inactive = mostly below about 32%
PfHsp90 yeast 2: inhibits growth of yeast expressing Plasmodium falciparum Hsp90; 0.32% of 310,000 active; inhibition, % at 9.4 µM; S. cerevisiae expressing PfHsp90, BacTiter-Glo ATP, 48 h; yeast lacking PDR1 and PDR3 efflux regulators; AID 504621;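 active = every replicate shows inhibition above about 80%, whatever the replicate mean, limit read from the data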;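 also: 0% = DMSO neutral controls and 100% = 20 µM radicicol positive controls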
TIM10 inh: inhibits growth of TIM10 yeast strain; S. cerevisiae TIM10 strain growth, BacTiter-Glo luminescence, 24 h; inhibition, % at 10 µM; 1.4% of 330,000 active; AID 463195;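 active = inhibition of 40% or more at the single tested concentration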;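 also: wild-type TIM10 isogenic control strain grown at permissive 25 °C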
NALP3 yeast inh: blocks the NALP3 inflammasome reconstituted in yeast | Yeast reconstituted NLRP3/ASC/caspase-1, beta-gal luminescence, 24 h | inhibition, % at 10 µM | 0.39% of 330,000 active;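 active = inhibition of 50% or more; inactive = inhibition below 50%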;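 also: plate controls were induced DMSO wells for no effect and uninduced yeast grown without galactose for full effect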
tim10-1 inh: tim10-1 yeast growth inhibition | inhibition, % at 20 µM | AID 463190 | S. cerevisiae tim10-1 ts strain growth, BacTiter-Glo, 24 h | 2.2% of 330,000 active;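 active = inhibition of at least 40%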;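 also: mutant grown at 25 °C; 0% = DMSO wells with yeast and 100% = wells holding no yeast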
tim23-1 inh: growth inhibitors of tim23-1 mutant yeast; S. cerevisiae tim23-1 growth, BacTiter-Glo luminescence, 24 h; inhibition, % at 20 µM; 1.3% of 330,000 active; AID 463212;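 active = growth inhibition of the mutant yeast at or above 50%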;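 also: temperature-sensitive mutant grown at 25 °C; plate controls were DMSO-treated mutant yeast for no effect and medium wells lacking yeast for full effect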
tim10-1 conf: tim10-1 yeast growth inhibition, confirmed; shares compounds with tim10-1 inh; S. cerevisiae tim10-1 ts strain growth, BacTiter-Glo, 24 h; inhibition, % at 20 µM; 56% of 7,400 active; AID 463213;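 active = inhibition of yeast growth at or above a set limit in either of two repeat tests at 20 µM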;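 also: tim10-1 mutant grown at permissive 25 °C to find synthetic lethal compounds; 0% = DMSO yeast wells and 100% = medium wells without yeast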
TIM10 conf: TIM10 yeast growth inhibition, confirmed | shares compounds with TIM10 inh | S. cerevisiae tim10 strain growth, BacTiter-Glo luminescence, 24 h | inhibition, % at 10 µM | 63% of 4,600 active | AID 463215;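 active = inhibition of yeast growth at or above a set limit in either of two replicates at 10 µM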;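 also: this counterscreen used the strain with wild-type TIM10; 0% = yeast with DMSO and 100% = medium wells lacking yeast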
tim23-1 confirm: confirmation of tim23-1 mutant yeast growth inhibitors; inhibition, % at 20 µM; shares compounds with tim23-1 inh; S. cerevisiae tim23-1 growth, BacTiter-Glo luminescence, 24 h; AID 463218; 83% of 4,400 active;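 active = inhibition above about 39% in either of two replicate wells at 20 µM, limit read from the data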;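 also: temperature-sensitive tim23-1 mutant grown at 25 °C; 0% = DMSO wells with yeast and 100% = medium wells without yeast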
* = called active by the depositor; i = inactive; · = no result given.

SMILES	NALP1 yeast inh	PfHsp90 yeast 2	TIM10 inh	NALP3 yeast inh	tim10-1 inh	tim23-1 inh	tim10-1 conf	tim23-1 confirm	others
Cc1ccc(N2C(=O)CSC23C(=O)Nc2ccccc23)cc1 (centres undefined)	-2	15	9	1	14	1	·	·
O=C(N/N=C/c1ccco1)c1ccccc1OCc1ccccc1Cl	33	-3	42*	9	44*	51*	41*	48*	TIM10 conf=38*
Cc1ccccc1N=Nc1ccc(O)c2ncccc12	21	-33	·	·	·	·	·	·
O=C(Oc1ccccc1C(=O)Nc1ccccc1)c1ccc(Br)c([N+](=O)[O-])c1	30	-58	52*	47	47*	61*	51*	74*	TIM10 conf=35*
COC(=O)c1cc(=O)n(-c2ccc(F)cc2)c(=Nc2ccc(F)cc2)s1	46	125*	54*	-8	56*	67*	57*	44*	TIM10 conf=55*
CCN1CCN(c2cc(C(C)C)nc3c(-c4ccccc4)c(C)nn23)CC1	i	·	28	25	8	-1	·	·
Fc1ccc(NC(=S)Nc2ccc(F)c(Cl)c2)cc1Cl	6	-15	53*	10	71*	72*	61*	65*	TIM10 conf=-15
O=S(=O)(Nc1ccc2nc(-c3ccc(Br)o3)[nH]c2c1)c1ccccc1	-15	·	·	·	·	·	·	·
Cc1ccnc(SCCn2c(N3CC(C)OC(C)C3)nc3c2c(=O)n(C)c(=O)n3C)n1 (centres undefined)	-2	3	10	3	13	9	·	·
COc1ccc(C(=O)OCn2nnc3ccccc3c2=O)cc1OC	7	2	-4	30	-23	-14	·	·
NNC(=O)c1[nH]c(-c2ccccc2)cc1-c1ccccc1	2	-9	41*	13	57*	53*	44*	46*	TIM10 conf=21
COc1ccc(-c2cc(C)no2)cc1S(=O)(=O)NCCCN(C)Cc1ccccc1	3	26	2	11	5	3	·	·
CCC1(c2ccccc2)NC(=O)N(CC(=O)Nc2ccccc2C(=O)NC2CC2)C1=O (centres undefined)	·	-158	1	18	3	5	·	·
N#C/C(=C\c1ccccn1)c1nc2ccccc2s1	6	-6	78*	26	83*	65*	87*	34	TIM10 conf=82*
C#CCOCCOCCOCCNc1nc(N2CCN(C(=O)CCCCCCCCCCNC(=O)[C@H](CCCCN)n3cc(C)nn3)CC2)nc(N2CCN(C(=O)CCCCCCCCCCNC(=O)[C@H](CCCN=C(N)N)n3cc(C[C@@H](C)CC)nn3)CC2)n1	·	·	9	8	40*	50*	13	64*
Cc1cccc(C(=O)O/N=C(\N)Cc2ccc([N+](=O)[O-])cc2)c1	20	2	87*	22	40*	81*	58*	91*	TIM10 conf=91*
CCOC(=O)C1CCN(C2=NC(=O)/C(=C/c3ccc(OC)c(OC)c3)S2)CC1	17	-3	10	1	31	20	·	·
CCOc1cccc(-c2c(C(=O)N/N=C(\C)c3cccnc3)nnn2-c2nonc2N)c1	17	1	6	14	19	16	·	·
Cc1cccc(/C(N)=N/OC(=O)c2ccoc2C)c1	32	-48	55*	12	44*	67*	55*	50*	TIM10 conf=39*
COc1ccc(/C=C2\SC(=O)N(CCNC(=O)C3=COCCO3)C2=O)cc1	·	12	-14	7	-10	3	·	·
COc1ccc(/C(N)=N/OC(=O)CCC2CCCC2)cc1	5	7	54*	4	60*	65*	56*	67*	TIM10 conf=53*
COc1ccc(N2CCC(CNC(=S)Nc3cc(C)cc(C)c3)C2)cc1 (centres undefined)	·	-5	-1	8	3	35	·	·
O=C(CSc1nnc2scc(-c3ccccc3)n12)c1ccc2c(c1)OCCO2	0	-19	15	-2	29	18	·	·
S=C(NNc1ccc2ccccc2c1)NC1CCCCC1	6	-39	51*	7	49*	52*	53*	52*	TIM10 conf=56*
Cc1ccccc1NC(=O)CSc1nnc(CNC(=O)c2ccco2)n1C	·	·	-9	4	14	-5	·	·
SMILES	NALP1 yeast inh	PfHsp90 yeast 2	TIM10 inh	NALP3 yeast inh	tim10-1 inh	tim23-1 inh	tim10-1 conf	tim23-1 confirm	others
Cc1ccc(CC(=O)NCCC(=O)O)cc1	-64	0	6	16	-6	23	·	·
COc1ccc(C(CCN2CCN(c3ccccc3)CC2)c2c(O)cc(OC)cc2OC)cc1 (centres undefined)	8	-1	9	14	6	14	·	·
COc1ccc(-c2cc(N)n(S(=O)(=O)c3c(F)c(F)c(F)c(F)c3F)n2)cc1OC	-27	-11	75*	-29	68*	70*	75*	-23	TIM10 conf=74*
Cc1c(C)n(CC(O)CN2C(=O)c3ccccc3S2(=O)=O)c2ccccc12 (centres undefined)	-5	-11	43*	-3	66*	74*	65*	89*	TIM10 conf=49*
O=C1CCCC/C=C\C[C@H](CC(=O)N(CCO)Cc2ccccc2)C(=O)NCCO1	·	15	-2	18	1	4	·	·
CN1CCC(=NNC(=O)CN(c2cccc([N+](=O)[O-])c2)S(=O)(=O)c2ccccc2)CC1	16	-23	5	5	9	14	·	·
COc1cccc(-n2nc(C#N)c(Cl)cc2=O)c1	1	-38	55*	-16	68*	62*	56*	63*	TIM10 conf=39*
O=C1Nc2ccccc2/C1=C\C(=O)c1ccccc1	20	1	82*	28	52*	88*	52*	-43	TIM10 conf=93*
C=C(C)C1CC=C(C)/C(=N/NC(=O)CNc2ccc(C)cc2C)C1 (centres undefined)	12	-3	·	·	·	·	·	·
COc1ccc(/C=C2\COc3ccccc3C2=O)cc1OC	64	14	50*	36	57*	70*	57*	58*	TIM10 conf=12
CNS(=O)(=O)c1cnccc1N1CCN(c2cccc(Cl)c2)CC1	·	4	3	3	-4	12	·	·
CC(c1ccccc1)N1C(=O)/C(=C/c2ccncc2)SC1=S (centres undefined)	7	-12	62*	41	66*	73*	61*	28	TIM10 conf=73*
Cc1cc2nn(-c3cccc4ccccc34)nc2cc1N	40	-18	22	2	26	28	·	·
O=C1C(=Nc2cccc(Cl)c2)CC(c2ccc(Cl)cc2)N1c1cccc(Cl)c1 (centres undefined)	13	-7	·	·	·	·	·	·
O=C(/C=C/c1ccc2c(c1)OCO2)c1ccco1	41	7	22	-6	17	24	·	·
Nc1ncnc2c1ncn2[C@@H]1O[C@H](COP(=O)(O)O)[C@@H](O)[C@H]1O	11	70	76*	10	87*	84*	85*	90*	TIM10 conf=66*
C/C(=N/Nc1nc(-c2ccccc2)cc(-c2ccc(F)cc2)n1)c1cccc(N)c1	11	-25	52*	3	46*	55*	44*	53*	TIM10 conf=0
